ATXN2 expr inh = reduces ATXN2 reporter expression in HEK-293 cells. HEK-293 ATXN2-luciferase reporter, luminescence, 24 h. Potency, µM (top dose mostly 57 µM), for inactives: at the highest dose activity change, negative = inhibition, hits mostly inhibitors. 0.72% of 360,000 active. AID 1745845; note: % is set by controls: 0 for no effect and ±100 for the full control effect; nearly all actives have a fitted effect of over 55% in size
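qHTS (up to 57 uM final) was run with 24 h compound exposure of reporter cells at 37 °C. Each well was multiplexed: SteadyGlo luminescence measured ATXN2-luciferase expression after a fluorogenic Gly-Phe-AFC viability readout (25 uM final).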
TGFb SMAD3 inh = TGF-b pathway inhibition | HepG2 CAGA-GFP TGF-b/SMAD3 reporter, GFP fluorescence, 18 h; TGF-beta stimulated, 500 pg/mL final | Potency, µM (top dose mostly 46.1 µM), for inactives: at the highest dose activity, negative = inhibition, usual class: inhibitors | AID 588855 | 1.2% of 410,000 active; note: % is set by controls: 0 for no effect and ±100 for the full control effect; nearly all actives have a fitted effect of over 65% in size
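HEPG2 CAGA-GFP, 1000 cells/well; 2 h settle, 37 C; cpd via pin tool; TGF-b 500 pg/mL final; 18 h, 37 C; GFP imaging ex488/em500-530; %Activity normalised to -TGF-b and +DMSO controls; CRC fit, curve class.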
ATXN viability = reduces viability in counter-screen for ATXN expression inhibitors; S2 cells (HEK-293 line with an ATXN2-luciferase reporter) viability, CellTiter-Fluor protease fluorescence, 24 h; Potency, µM (top dose mostly 56.7 µM), usual class: cytotoxic; 0.49% of 400,000 active; AID 651635; note: nearly all actives have a fitted effect of over 40% in size
HepG2 viability = kills HepG2 cells in TGF-b inhibitor counter-screen; HepG2 CAGA-GFP viability, ATP luminescence, 18 h; Potency, µM (top dose mostly 46.1 µM), for inactives: top-dose activity change, negative = cytotoxicity, actives largely listed as cytotoxic; 0.76% of 410,000 active; AID 588856
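HepG2 CAGA-GFP cells (1000/well, DMEM with 1% FBS) received compound, then TGF-beta at 500 pg/mL final, and were incubated 18 hours at 37 degrees C. Viability was read by CellTiter-Glo luminescence. Media-only wells were set as complete cell-killing and DMSO as no toxicity.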
ALOX12 inh = blocks human arachidonate 12S-lipoxygenase; P18054; purified 12hLO, xylenol orange hydroperoxide absorbance; Potency, µM (highest dose often 108 µM), for the others: top-dose activity change, negative = inhibition, usual class: inhibitors; 1.1% of 580,000 active; note: % is set by controls: 0 for no effect and ±100 for the full control effect
Target sequence (P18054 whole entry, looked up): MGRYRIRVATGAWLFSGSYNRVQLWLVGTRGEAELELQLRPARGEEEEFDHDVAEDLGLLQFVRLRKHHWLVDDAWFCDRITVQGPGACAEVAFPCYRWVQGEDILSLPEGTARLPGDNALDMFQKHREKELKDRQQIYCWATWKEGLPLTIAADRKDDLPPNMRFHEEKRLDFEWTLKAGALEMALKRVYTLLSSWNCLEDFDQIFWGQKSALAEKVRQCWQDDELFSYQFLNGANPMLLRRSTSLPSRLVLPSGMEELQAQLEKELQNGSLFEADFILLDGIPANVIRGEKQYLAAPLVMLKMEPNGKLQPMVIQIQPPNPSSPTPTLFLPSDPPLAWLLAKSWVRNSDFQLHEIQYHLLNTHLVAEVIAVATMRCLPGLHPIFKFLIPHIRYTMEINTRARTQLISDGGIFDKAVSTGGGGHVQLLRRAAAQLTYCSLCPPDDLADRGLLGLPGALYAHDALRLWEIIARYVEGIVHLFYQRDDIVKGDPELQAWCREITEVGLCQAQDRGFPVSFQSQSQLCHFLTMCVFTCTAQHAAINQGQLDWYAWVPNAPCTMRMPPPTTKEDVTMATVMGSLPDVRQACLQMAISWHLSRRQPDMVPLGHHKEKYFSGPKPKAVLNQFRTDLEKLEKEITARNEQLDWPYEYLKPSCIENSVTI
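Purified human 12hLO at 150 nM in 25 mM Hepes, 0.01% Triton X-100, pH 7.0, preincubated 15 min at room temperature with compound. Reaction started with 40 uM arachidonic acid, 30 min at room temperature. Hydroperoxide measured by Fe-xylenol orange, 573/405 nm absorbance ratio.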
* hit, by the source's call; ! = a repeat was not active; [ ] = remark or other dose. Sampled rows, rich in hits. Any-hit rate of the full collection: about 2.7%. Calls come from the whole dose curve; as a rule, active = well fitted curve in the direction sought with a large enough effect; inconclusive = small, poorly fitted or top-dose-only effect, or another doubt; inactive = no such curve, though single readings can be large; an effect the other way counts as inactive or inconclusive. Potency is the fitted concentration of half-maximal effect.

`Cc1ccc(-c2cc(C(=O)N3CCN(C(=O)c4ccco4)CC3)c3ccccc3n2)o1` gave ALOX12 inh 17.8µM*.
`CCOc1cccc(CNc2ccc(O)cc2)c1OCc1ccccc1Cl` gave ATXN2 expr inh 11.2µM*!, TGFb SMAD3 inh 12.6µM*, ATXN viability 12.6µM*!, HepG2 viability 15.8µM*! and ALOX12 inh 363.1%.
`O=C(CN(CCc1ccccc1)S(=O)(=O)c1ccccc1)NCc1ccc(Cl)cc1` gave ATXN2 expr inh 0.0%, TGFb SMAD3 inh inconclusive, ATXN viability inconclusive, HepG2 viability -3.9% and ALOX12 inh -14.0%.
For S=c1[nH]nc(-c2cc(-c3ccccc3)n[nH]2)n1/N=C/C=C/c1ccco1 the results were ATXN2 expr inh 18.5%, TGFb SMAD3 inh -4.5%, ATXN viability inconclusive, HepG2 viability 3.5% and ALOX12 inh 39.8µM*.
For CCOC(=O)c1cccn1C1C(=O)N(Cc2ccc(Cl)nc2)c2ccccc21 (stereo not given) the results were ALOX12 inh -0.8%.
Screening N#CC1=C(c2ccc(-c3ccccc3)cc2)COC1=O returned ATXN2 expr inh -30.2%, TGFb SMAD3 inh 19.9%, ATXN viability inactive, HepG2 viability -5.2% and ALOX12 inh 50.1µM*.
CC(C)c1ccc(/C=C(/C#N)C(=O)Nc2cccc3ncccc23)cc1 was read as ALOX12 inh 15.8µM*.
`O=C1c2cccnc2-c2ncccc21` gave ATXN2 expr inh -0.9%, TGFb SMAD3 inh 16.1%, ATXN viability inconclusive, HepG2 viability -7.5% and ALOX12 inh -4.1%.
For CCn1c(/C=C/c2cc[n+](C)cc2)nc2ccccc21 the results were ATXN2 expr inh 0.2%, TGFb SMAD3 inh 2.6%, HepG2 viability -2.8% and ALOX12 inh 11.2µM*.
For O=C(N/N=C/c1cc2c(cc1Br)OCO2)c1ccccn1 the results were ATXN2 expr inh 22.7%, TGFb SMAD3 inh 1.0%, ATXN viability inactive, HepG2 viability -14.4% and ALOX12 inh 127.5%.
CC(C)=CCOc1ccc([C@@H]2COc3c(ccc4c3C=CC(C)(C)O4)C2)c(O)c1 was read as ATXN2 expr inh inconclusive, TGFb SMAD3 inh 12.6µM*, ATXN viability 25.1µM*, HepG2 viability 14.1µM* and ALOX12 inh -14.4%.
CN(Cc1ccccc1)C(=O)c1ccc(Nc2nc(C(N)COCc3ccccc3)cs2)nc1 (stereo not given) was read as ATXN2 expr inh inconclusive, TGFb SMAD3 inh inconclusive, ATXN viability inconclusive, HepG2 viability -34.5% and ALOX12 inh 1.2%.
O=C1NC(=S)SC1=Cc1ccc(F)cc1 was read as ATXN2 expr inh 9.9%, TGFb SMAD3 inh inconclusive, ATXN viability inactive, HepG2 viability -23.6% and ALOX12 inh inconclusive.
For COc1cccc(C(=O)N2C(C(=O)NCc3ccccc3)COC23CCN(C(=O)CC(C)C)CC3)c1 (stereo not given) the results were ALOX12 inh 47.7%.
For CCCCN(Cc1ccccc1)c1ccc(NS(=O)(=O)c2ccc(C(C)=O)cc2)cc1C(=O)O the results were ALOX12 inh 4.47µM*.
`Cn1c(-c2ccc3c(c2)OCO3)cnc1NCc1cccc(O)c1` gave ATXN2 expr inh 5.2%, TGFb SMAD3 inh -2.8%, ATXN viability inactive, HepG2 viability -32.3% and ALOX12 inh 11.2µM*.
For COc1ccccc1NS(=O)(=O)c1ccc(-c2cnc(C)o2)cc1 the results were ALOX12 inh 4.7%.
`O=c1c(Cl)c2oc3ccccc3nc-2c2ccccc12` gave ATXN2 expr inh -2.9%[11.3 µM], TGFb SMAD3 inh 5.01µM*, ATXN viability inactive and HepG2 viability -48.0%.
Screening O=c1[nH]c2ccc(-c3csc(NC4CCCC4)n3)cc2o1 returned ALOX12 inh 6.31µM*.
For Cc1ccc(-n2c(SCC(=O)NC(=O)NCC(C)C)nnc2N2CCCCC2)cc1 the results were ALOX12 inh 23.4%.
For COc1cc(CNC(=O)C2CCCCN2S(=O)(=O)c2ccc(F)cc2)cc(OC)c1OC (stereo not given) the results were ATXN2 expr inh -16.7%, TGFb SMAD3 inh -22.0%, ATXN viability inactive, HepG2 viability -8.4% and ALOX12 inh 1.3%.
Screening CN(C)c1ccc(C(=S)N2CCCCCC2)cc1 returned ATXN2 expr inh 10.8%, TGFb SMAD3 inh -5.6%, ATXN viability inactive, HepG2 viability -55.8% and ALOX12 inh 39.8µM*.
For CCCCc1c(-c2ccccc2OC)ncn1CCc1cccc(OC)c1 the results were ATXN2 expr inh inconclusive, ATXN viability 31.6µM* and ALOX12 inh inconclusive.
Screening CCCCCc1c(CC)ncn1CCc1ccccc1OC returned ATXN2 expr inh inconclusive, ATXN viability 15.8µM* and ALOX12 inh -9.1%.
Cc1cc(C)c(CNC(=O)c2cc(-c3ccccc3C)cc3c2OCCN3C)c(=O)[nH]1 was read as ALOX12 inh 112µM*.
`COCCOC(=O)N1CCN(/[N+]([O-])=N/Oc2ccc([N+](=O)[O-])cc2[N+](=O)[O-])CC1` gave TGFb SMAD3 inh inconclusive and HepG2 viability -98.3%.
For CCCCN(Cc1ccccc1)c1ccc(NS(=O)(=O)c2ccc(C(C)(C)C)cc2)cc1C(=O)O the results were ALOX12 inh 14.1µM*.
For CCCc1cnc(Nc2nc(C(N)Cc3ccc(OC)cc3)cs2)nc1 (stereo not given) the results were ATXN2 expr inh inconclusive, TGFb SMAD3 inh inconclusive, ATXN viability inconclusive, HepG2 viability 11.2µM* and ALOX12 inh -22.4%.
For CCc1nc2c(NC(=O)Nc3cccc(C(=O)OC)c3)cccn2n1 the results were ALOX12 inh 70.8µM*.
`CCOc1cc2c(cc1CNC(=O)c1ccc(Cl)cc1Cl)OC(C)C2` (stereo not given) gave ALOX12 inh -1.8%.
For OC(CCCN1CCC(O)(c2ccc(Cl)cc2)CC1)c1ccc(F)cc1 (stereo not given) the results were ATXN2 expr inh -20.3%, TGFb SMAD3 inh 4.1%, ATXN viability inactive, HepG2 viability -41.7% and ALOX12 inh inconclusive.

From PubChem BioAssay
